Laboratory results reported in PubChem BioAssay.
Calls of active or inactive are those of the source.

How the values were obtained:
[1] = small molecules captured by biotinylated probe aFSTL3 – biochemical, small-molecule microarray, fluorescence 635/667, stem cell growth factor project, primary screen (AID 1064); settings: higher = more signal;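 further: measures binding of the biotinylated anti-FSTL3 antibody to printed compounds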
[2] = binders from COS7 lysate, DM2A8 probe, primary screen, torsin A project, cell lysate, small-molecule microarray, fluorescence 635/667 (AID 1065); settings: higher = more signal, COS7 lysate expressing mutant human TOR1A
[3] = small molecules captured by biotinylated probe aFGF2 – biochemical, small-molecule microarray, fluorescence 635/667, stem cell growth factor project, primary screen (AID 1067); settings: higher = more signal;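 further: measures binding of biotinylated aFGF2 protein to printed compounds on slides; z-score merges feature fluorescence and signal-to-noise across triplicate slides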
[4] = small molecules captured by biotinylated probe aFGF10 – biochemical, small-molecule microarray, fluorescence 635/667, stem cell growth factor project, primary screen (AID 1071); settings: higher = more signal;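 further: score merges 667 nm spot intensity and signal to noise from triplicate slides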
[5] = molecular target: Neurogenic locus notch homolog protein 2 (Homo sapiens) (UniProt Q04721); test: small molecules binding Notch2 protein – biochemical, small-molecule microarray, 635 nm fluorescence, stem cell growth factors, primary screen (AID 1073); settings: higher = more signal
Neurogenic locus notch homolog protein 2 (Homo sapiens), sequence (Q04721 whole entry, looked up, canonical isoform): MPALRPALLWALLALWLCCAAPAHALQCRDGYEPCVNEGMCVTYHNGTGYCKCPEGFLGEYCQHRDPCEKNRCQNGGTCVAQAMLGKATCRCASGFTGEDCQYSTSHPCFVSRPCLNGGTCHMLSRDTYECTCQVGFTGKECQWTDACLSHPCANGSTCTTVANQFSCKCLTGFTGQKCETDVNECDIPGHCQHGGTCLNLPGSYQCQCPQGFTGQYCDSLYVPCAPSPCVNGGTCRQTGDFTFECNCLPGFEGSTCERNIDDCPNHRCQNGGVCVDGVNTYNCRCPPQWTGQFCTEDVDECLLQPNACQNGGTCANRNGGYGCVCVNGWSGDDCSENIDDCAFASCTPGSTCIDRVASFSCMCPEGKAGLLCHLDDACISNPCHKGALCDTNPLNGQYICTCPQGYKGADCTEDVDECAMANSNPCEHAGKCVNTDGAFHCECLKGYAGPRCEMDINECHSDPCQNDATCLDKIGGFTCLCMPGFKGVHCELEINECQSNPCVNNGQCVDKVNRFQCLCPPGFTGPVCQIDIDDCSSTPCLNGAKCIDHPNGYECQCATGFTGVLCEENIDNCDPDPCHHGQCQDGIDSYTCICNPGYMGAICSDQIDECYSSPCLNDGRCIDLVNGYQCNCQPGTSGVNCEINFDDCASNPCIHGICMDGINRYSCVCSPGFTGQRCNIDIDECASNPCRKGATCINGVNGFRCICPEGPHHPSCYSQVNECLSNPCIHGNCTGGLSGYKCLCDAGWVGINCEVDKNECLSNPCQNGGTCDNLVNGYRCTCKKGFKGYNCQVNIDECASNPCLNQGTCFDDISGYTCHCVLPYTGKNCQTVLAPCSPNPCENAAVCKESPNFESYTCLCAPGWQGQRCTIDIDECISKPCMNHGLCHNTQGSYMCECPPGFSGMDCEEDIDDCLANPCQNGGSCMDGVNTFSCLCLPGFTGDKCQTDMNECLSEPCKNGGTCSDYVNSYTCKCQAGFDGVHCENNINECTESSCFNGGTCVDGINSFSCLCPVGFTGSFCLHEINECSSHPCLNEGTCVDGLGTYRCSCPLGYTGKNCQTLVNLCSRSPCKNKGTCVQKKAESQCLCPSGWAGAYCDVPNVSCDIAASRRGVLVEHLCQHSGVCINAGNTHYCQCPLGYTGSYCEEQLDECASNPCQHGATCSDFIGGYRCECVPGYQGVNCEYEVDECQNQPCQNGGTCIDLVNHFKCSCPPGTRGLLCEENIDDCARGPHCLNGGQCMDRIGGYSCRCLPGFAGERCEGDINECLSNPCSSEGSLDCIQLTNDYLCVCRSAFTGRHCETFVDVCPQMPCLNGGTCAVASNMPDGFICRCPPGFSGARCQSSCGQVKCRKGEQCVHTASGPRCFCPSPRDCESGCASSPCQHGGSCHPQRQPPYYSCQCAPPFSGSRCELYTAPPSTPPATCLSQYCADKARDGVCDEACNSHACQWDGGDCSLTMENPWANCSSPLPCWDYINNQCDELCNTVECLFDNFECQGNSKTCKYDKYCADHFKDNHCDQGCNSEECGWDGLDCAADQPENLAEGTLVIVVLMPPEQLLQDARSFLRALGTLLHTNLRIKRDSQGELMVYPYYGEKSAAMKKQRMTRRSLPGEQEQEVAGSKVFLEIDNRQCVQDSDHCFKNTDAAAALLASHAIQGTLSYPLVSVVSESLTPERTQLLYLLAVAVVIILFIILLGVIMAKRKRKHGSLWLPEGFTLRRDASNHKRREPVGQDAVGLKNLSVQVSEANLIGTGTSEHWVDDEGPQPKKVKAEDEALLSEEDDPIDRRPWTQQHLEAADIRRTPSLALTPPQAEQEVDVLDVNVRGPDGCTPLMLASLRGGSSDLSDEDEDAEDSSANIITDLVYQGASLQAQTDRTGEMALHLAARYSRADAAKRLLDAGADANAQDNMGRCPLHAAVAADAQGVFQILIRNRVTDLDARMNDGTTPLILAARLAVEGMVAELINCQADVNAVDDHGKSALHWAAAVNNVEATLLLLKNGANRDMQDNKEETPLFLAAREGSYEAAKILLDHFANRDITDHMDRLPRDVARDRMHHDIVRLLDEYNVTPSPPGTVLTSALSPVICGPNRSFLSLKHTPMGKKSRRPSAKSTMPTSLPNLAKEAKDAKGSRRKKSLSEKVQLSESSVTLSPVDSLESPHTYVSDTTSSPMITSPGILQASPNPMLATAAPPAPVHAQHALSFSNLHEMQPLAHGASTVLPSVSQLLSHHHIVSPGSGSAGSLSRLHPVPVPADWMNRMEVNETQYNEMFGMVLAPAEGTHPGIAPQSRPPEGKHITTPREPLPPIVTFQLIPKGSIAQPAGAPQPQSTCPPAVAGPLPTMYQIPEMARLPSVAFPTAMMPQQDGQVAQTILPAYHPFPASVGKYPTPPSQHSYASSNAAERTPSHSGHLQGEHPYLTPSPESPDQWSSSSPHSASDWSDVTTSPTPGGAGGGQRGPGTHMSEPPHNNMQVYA

[6] = molecular target: Pro-neuregulin-1, membrane-bound isoform (Homo sapiens) (UniProt Q02297); test: small molecules binding neuregulin-1 protein – biochemical, small-molecule microarray, fluorescence 635/667, psychiatric disease protein project, primary screen (AID 1075); settings: NRG1 binding, 635 nm fluorescence, higher = more signal;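 further: score combines 667 nm spot fluorescence with signal to noise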
Pro-neuregulin-1, membrane-bound isoform (Homo sapiens), sequence (Q02297 whole entry, looked up, the tested form may be a part, canonical isoform): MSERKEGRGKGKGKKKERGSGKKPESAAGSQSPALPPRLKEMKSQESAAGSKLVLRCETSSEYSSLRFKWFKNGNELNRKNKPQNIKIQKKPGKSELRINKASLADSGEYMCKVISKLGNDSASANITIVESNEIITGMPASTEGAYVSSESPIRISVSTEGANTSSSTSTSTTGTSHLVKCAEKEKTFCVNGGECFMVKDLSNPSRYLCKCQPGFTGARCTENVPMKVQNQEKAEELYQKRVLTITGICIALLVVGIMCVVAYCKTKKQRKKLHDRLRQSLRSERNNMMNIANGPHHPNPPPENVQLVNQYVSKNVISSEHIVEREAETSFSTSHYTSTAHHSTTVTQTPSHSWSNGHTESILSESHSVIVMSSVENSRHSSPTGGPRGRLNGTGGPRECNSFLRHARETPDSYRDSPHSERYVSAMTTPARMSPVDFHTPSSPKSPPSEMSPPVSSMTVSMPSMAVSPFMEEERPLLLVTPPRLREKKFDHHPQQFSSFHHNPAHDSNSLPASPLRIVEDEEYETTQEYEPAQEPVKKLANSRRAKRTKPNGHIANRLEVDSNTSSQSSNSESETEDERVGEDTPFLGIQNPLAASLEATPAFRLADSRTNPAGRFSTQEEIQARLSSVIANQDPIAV

[7] = system: Neuregulin-1 EGF-like domain; test: small molecules binding NRG1 EGF domain – biochemical, small-molecule microarray, 635 nm fluorescence, primary screen (AID 1081); settings: higher = more signal;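 further: binding of the protein to compounds printed on small-molecule microarray slides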
[8] = FRG1 expression reporter modulators in myotubes – cell-based, C2C12 myotubes, firefly/Renilla luciferase, luminescence, FRG1 inhibition for FSHD, primary screen (AID 1084); settings: FRG1 promoter luciferase, higher = more signal, called active from +8 up or from −8 down
[9] = small molecules captured by biotinylated probe aFST – biochemical, small-molecule microarray, fluorescence 635/667, stem cell growth factor project, primary screen (AID 1086); settings: higher = more signal;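 further: score merges 667 nm fluorescence with signal-to-noise of each printed compound spot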
[10] = binders of probe aHhip on microarray, primary screen, stem cell growth factor project, biochemical, small-molecule microarray, fluorescence 635/667 (AID 1087); settings: higher = more signal;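 further: score merges spot fluorescence at 667nm with spot signal to noise ratio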

Structure (SMILES) | composite z-score [1] | composite z-score [2] | composite z-score [3] | composite z-score [4] | composite z-score [5] | composite z-score [6] | composite z-score [7] | z-score [8] | composite z-score [9] | composite z-score [10]
CCCNC(=O)[C@@H]1c2ccccc2C(=O)N(Cc2ccccc2Cl)[C@H]1c1ccc(CO)cc1 | 0.198 | 0.274 | 0.0336 | 0.633 | 1.17 | 0.963 | 1.21 | -1.18 (inactive) | 0.703 | -0.216
COc1ccc(O[C@H]2C=C[C@@H](c3ccccc3)O[C@@H]2COC(=O)CCC(C)=NOC(C)CN2CCCCc3nc(C)c(C)cc32)cc1 (stereo not given in full) | 0.614 | -0.017 | -0.164 | -0.102 | -0.763 | -0.0663 | 0.106 | 0.766 (inactive) | -0.62 | -0.226
COc1ccc(O[C@H]2C=C[C@@H](c3ccccc3)O[C@@H]2COC(=O)CCC(C)=NOCC[C@@H]2C=C[C@H](OC(C)=O)[C@@H](COC(C)=O)O2)cc1 | -0.19 | 0.779 | -0.0363 | -0.171 | -0.086 | 0.0028 | -0.183 | 1.04 (inactive) | 0.406 | 0.305
C[C@@H](c1ccccc1)N1C(=O)[C@H]2[C@H]3[C@H](O)[C@H](O)CC(=NNC(=O)OCc4ccccc4)[C@H]3CC[C@H]2C1=O | 0.512 | 0.16 | -0.129 | 0.201 | 0.382 | -0.207 | -0.451 | 0.0168 (inactive) | 0.366 | -0.236
COC(=O)C1(C)C=C2C(=C(c3ccccc3)C(=O)C2C)CN1 (stereo not given) | 0.84 | 0.0679 | -0.0535 | -0.18 | -0.167 | 1.96 | 0.691 | 2.35 (inactive) | 0.313 | 0.23
CO[C@@H]1COC(=O)CC=C[C@@H](C)[C@@H]2C=C[C@H](O)[C@@H](COC(=O)CCC[C@H]1C)O2 | -0.29 | 1.11 | -0.146 | -0.14 | -0.117 | -0.582 | -0.167 | -0.414 (inactive) | 0.246 | -0.261
CC(C)(C)OC(=O)CC[C@]1(C(=O)NCc2ccccc2)N=C(c2ccc(OCCCO)cc2)O[C@H]1c1ccccc1 | 0.0895 | 0.8 | -0.0036 | 1 | 0.979 | 1.94 | 1.23 | -2.08 (inactive) | 1.04 | -0.0645
COC(=O)[C@@]1(Cc2ccc(F)cc2)[C@H]2c3cc(C(=O)N(C)C)n(Cc4ccc(OC)c(OC)c4)c3C[C@H]2CN1C(=O)c1ccccc1 | 0.257 | -0.0565 | 0.184 | 0.551 | 1.56 | 0.641 | 1.44 | 0.619 (inactive) | 0.169 | 0.402
CCOC(=O)C1=CCC(c2cc3ccccc3[nH]2)NC1 (stereo not given) | 1.31 | 0.758 | -0.0629 | -0.355 | 0.476 | 0.963 | 1.13 | 4.17 (inactive) | 0.77 | -0.156
CC(C)CON=C1[C@H]2CCn3c(=O)n(-c4ccccc4)c(=O)n3[C@H]2[C@H](O)[C@@H]2O[C@H]12 | -0.358 | -0.0519 | -0.102 | 0.325 | 0.532 | -0.0371 | 0.323 | -0.217 (inactive) | 0.204 | -0.069
CO[C@@H]1COC(=O)[C@@H]2CCCN2C(=O)[C@@H](C)COC(=O)[C@H](COCc2ccccc2)NC(=O)CC=C[C@H]1C | -0.451 | 0.32 | -0.112 | 0.451 | 0.433 | 0.101 | 0.253 | -0.0485 (inactive) | 0.79 | -0.0645
CCOC(=O)CCN1C(=O)[C@H]2[C@H]3[C@H](O)[C@H](O)CC(=NOC[C@@H](O)COCc4ccco4)[C@@H]3CC[C@H]2C1=O | 0.545 | 0.457 | 0.0166 | 0.484 | -0.328 | -0.21 | 0.486 | -0.124 (inactive) | 0.356 | -0.134
CCc1cccc(NC(=O)O[C@H]2[C@H](OC(=O)Nc3ccc4c(c3)OCO4)[C@@H](OC(=O)Nc3ccc4c(c3)OCO4)[C@@H](OC)O[C@@H]2CO)c1 | -0.263 | 1.45 | 0.225 | 1 | 1.49 | -0.396 | 1.25 | 8.02 (active) | 0.507 | -0.15
CCN1C(=O)[C@H]2[C@H]3[C@H](O)[C@H](O)CC(=NOCc4ccccc4)[C@@H]3CC[C@H]2C1=O | -0.239 | 0.441 | -0.197 | 0.31 | 0.931 | -0.195 | 0.567 | -0.641 (inactive) | 0.0882 | -0.3
O=C1O[C@@H](c2ccccc2)[C@@H](c2ccccc2)N2[C@@H](c3ccc(O)cc3)[C@]3(C(=O)Nc4ccccc43)[C@@H](C(=O)O)[C@H]12 | -0.149 | 0.227 | -0.0969 | 0.46 | 0.0863 | 1.67 | 1.08 | -1.09 (inactive) | 0.231 | -0.0212
O=C1NC(=O)C2C1C=CC(C(O)Cc1ccccc1)N2Nc1ccccn1 (stereo not given) | -0.368 | 0.0052 | -0.0154 | 0.477 | 1.14 | 1.79 | 0.934 | -0.518 (inactive) | 0.494 | -0.0618
COc1cccc([C@H]2Oc3ccc(OC)cc3C(=NO[C@H](C)c3cn([C@@H]4COC[C@H]4O)nn3)[C@@H]2O)c1 | -0.183 | 0.044 | -0.0867 | -0.246 | -0.315 | 0.0671 | -0.168 | 0.253 (inactive) | -0.324 | -0.305
CC(CCN1CCc2nc(-c3ccccc3)c(-c3ccccc3)cc2C1)=NOC[C@@H](C)[C@H](OCc1ccccc1)C(C)C | -0.0574 | -1.01 | -0.172 | -0.756 | -1.63 | 0.0189 | -0.0462 | 0.764 (inactive) | -0.32 | -0.206
Cc1ccc(S(=O)(=O)N[C@@H]2COC(=O)[C@H](C)COC(=O)CC=C[C@H]2C)cc1 | -0.618 | 0.133 | -0.121 | 0.305 | -0.0058 | -0.0185 | -0.228 | -0.564 (inactive) | -0.0468 | 0.176
CCCC=C(CCC)[C@@H](NC(=O)c1ccc(-c2ccccc2)cc1)c1ccc(C(=O)OC)cc1 | 0.0763 | -0.719 | 0.0827 | 0.0375 | 1.51 | 0.746 | 0.824 | 0.348 (inactive) | 0.801 | 1.81
CCCCCN1CC=CC23O[C@@H]4C=CCOC(=O)[C@@H]4[C@H]2C(=O)N(C(CO)C(C)C)[C@@H]3C1=O (stereo not given in full) | 0.232 | -1.58 | -0.141 | -0.495 | -1.15 | -0.694 | 0.657 | -0.0073 (inactive) | -0.357 | -0.15
O=C1[C@H]2[C@H]3[C@H](O)[C@H](O)CC(=NOCc4ccccc4)[C@H]3CC[C@H]2C(=O)N1c1ccc(F)cc1F | -0.426 | -0.0076 | -0.0561 | 0.0471 | -0.0497 | 0.757 | 0.106 | 0.131 (inactive) | -0.314 | -0.214
COc1cccc([C@H]2Oc3ccc(OC)cc3C(=NOC(C)CN3CCCc4nc(C)c(C)cc43)[C@@H]2O)c1 (stereo not given in full) | -0.437 | 0.15 | -0.0316 | 0.32 | 0.687 | 0.146 | 0.541 | 2.49 (inactive) | -0.055 | 0.154
CCCNC(=O)OC[C@H]1O[C@H](CCON=C2[C@H]3CCn4c(=O)n(-c5ccccc5)c(=O)n4[C@H]3[C@H](O)[C@@H]3O[C@H]23)C=C[C@@H]1Oc1ccc(OC)cc1 | -0.362 | 0.447 | -0.0885 | 0.406 | 0.774 | -0.248 | 0.0894 | -0.257 (inactive) | 0.214 | -0.0994
[N-]=[N+]=NCc1ccccc1C[C@]1(C(=O)NCc2ccccc2)N=C(c2ccc(OCCCO)cc2)O[C@H]1c1ccccc1N=[N+]=[N-] | 0.741 | -0.0741 | -0.0231 | 1.13 | 1.22 | 0.799 | 1.01 | -1.34 (inactive) | 1.16 | 0.295
CC1CC/C=C\[C@H]2OC34C=CCN(Cn5nnc6ccccc65)C(=O)[C@H]3N(CCO)C(=O)[C@@H]4C2C(=O)O1 (stereo not given in full) | 0.398 | 1.96 | -0.0778 | -0.181 | -1.29 | 1.52 | 1.43 | -0.203 (inactive) | -0.655 | -0.0324
CCCNC(=O)[C@@H]1c2ccccc2C(=O)N(c2ccc(C)cn2)[C@H]1c1ccc(CO)cc1 | 0.901 | 0.0211 | -0.176 | -0.857 | -1.01 | -0.465 | 1.4 | 0.213 (inactive) | -0.348 | -0.258
